# RGS4 inhibitor: blocks human RGS4-accelerated GTP hydrolysis; P49798; Transcreener GDP fluorescence polarization, RGS4-accelerated GTP hydrolysis; Potency, µM (titrated, usually from 114 µM), inactives show top-dose activity change, negative = inhibition, hits mostly inhibitors; hit rate 0.039% among 390,000; AID 504845; active = well fitted inhibition curve with a large enough effect; inconclusive = small, poorly fitted or top-dose-only effect; inactive = no such curve, though single readings can be large or run the other way; note: potency is the fitted concentration of half-maximal effect; % is set by controls: 0 for no effect and ±100 for the full control effect; nearly all actives have a fitted effect of over 75% in size
# Target sequence (P49798 whole entry, looked up): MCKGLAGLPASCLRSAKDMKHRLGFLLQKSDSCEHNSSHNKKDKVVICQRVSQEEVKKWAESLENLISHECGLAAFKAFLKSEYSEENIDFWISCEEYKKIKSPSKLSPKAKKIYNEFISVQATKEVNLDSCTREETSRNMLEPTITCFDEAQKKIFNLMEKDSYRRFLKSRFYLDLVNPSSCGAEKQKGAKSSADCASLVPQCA
#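 MLSMR compounds (23 nl, pin-transferred) preincubated 10 min at room temperature with a 500nM (2x) first reagent, then RGS4 at 900nM (2x) plus Transcreener GDP mix added; fluorescence polarization (620/688 nm) read before and after 90 min at 30 °C.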
# PI4K2A inh: inhibitors of human PI4K2A. activity change, negative = inhibition, % at 76.9 µM. purified PI4K2A, ADP-Glo luminescence, 1 h; stronger effect = lower value. hit rate 0.13% among 420,000. Q9BTU6; in the data active = activity change below about -50%; inconclusive = mostly about -30% to -49%;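 note: -100% = wells without enzyme as full effect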
# Target sequence (Q9BTU6 whole entry, looked up): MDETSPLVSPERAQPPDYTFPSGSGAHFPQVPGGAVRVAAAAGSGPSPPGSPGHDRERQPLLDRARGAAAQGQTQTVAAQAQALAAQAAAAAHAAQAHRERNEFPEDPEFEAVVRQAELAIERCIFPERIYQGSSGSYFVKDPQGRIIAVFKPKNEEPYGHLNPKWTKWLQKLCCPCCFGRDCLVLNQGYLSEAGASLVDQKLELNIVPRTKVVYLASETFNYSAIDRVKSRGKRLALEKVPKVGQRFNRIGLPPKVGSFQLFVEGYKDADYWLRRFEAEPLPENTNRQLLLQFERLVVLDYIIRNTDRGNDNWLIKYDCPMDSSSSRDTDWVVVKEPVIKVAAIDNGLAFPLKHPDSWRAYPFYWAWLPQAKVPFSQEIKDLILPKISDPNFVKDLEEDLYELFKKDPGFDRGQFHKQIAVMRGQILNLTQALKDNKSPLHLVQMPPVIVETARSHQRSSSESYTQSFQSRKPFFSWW
#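 PI4K2A activity was measured by ADP-Glo luminescence: enzyme (4 ug/mL stock) and phosphatidylinositol (1.2 mM stock) in Tris pH 7.5/MgCl2/EGTA/Triton X-100 buffer were reacted with ATP (300 microM stock) for one hour at ambient temperature.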
# pAkt inh: blocks phosphorylation of Akt; AID 651550; activity change, % for hits at 50 µM; hit rate 0.32% among 360,000; Neuro2A IGF-stimulated pAkt S473 HTRF, 20 min; stronger effect = lower value; in the data active = activity change below about -80%; inconclusive = mostly about -51% to -80%; note: % is set by controls: 0 for no effect and ±100 for the full control effect
#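 Neuro2A cells (4,500/well, DMEM with 0.5% FBS) were treated with compound at a single 50 µM final concentration, stimulated with 6 nM IGF for 20 min at 37 °C, and lysed. Phospho-Akt Ser473 was read by HTRF as 665/615 ratio ×10^4.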
# DRD3 agonist: agonists of human D3 dopamine receptor; max activation, %; hit rate 0.58% among 410,000; D3R DiscoveRx beta-arrestin cells, luminescence, 90 min; AID 652048; P35462; in the data active = max activation above about 30%; note: 0% is about no effect
#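 Agonist mode: compounds and dopamine controls were applied to plated cells for 90 min at 37 degrees C after an overnight attachment at 1500 cells/well. Luminescent read-out followed 30 - 60 minutes at room temperature with DiscoveRx detection reagent.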
# D3 antag: antagonists of human D3 dopamine receptor; D3R cells, DiscoveRx beta-arrestin luminescence, antagonist mode; stronger effect = lower value; max response, negative = inhibition, %; hit rate 2.5% among 360,000; AID 652054; in the data active = max response below about -50%; inconclusive = no clear call, values can overlap the other calls; note: % is set by controls: 0 for no effect and ±100 for the full control effect
#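 Cells expressing the human receptor were seeded at 1500 cells/well, incubated overnight at 37 degrees C in 5% CO2, then exposed to library compounds with dopamine controls for 90 minutes at 37 degrees C before luminescent detection.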
# LDHA inh: inhibitors of human lactate dehydrogenase A; hit rate 0.15% among 480,000; P00338; purified LDHA, NADH/diaphorase-resazurin fluorescence; stronger effect = lower value; AID 1347041; activity change, % (values are at about 110 or 230 µM); in the data active = activity change below about -30%; inconclusive = mostly about -25% to -30%;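 note: plate controls were DMSO wells for no effect and wells without enzyme for full effect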
#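 Remaining NADH was detected by diaphorase (0.133 mg/mL) converting 37 µM resazurin to fluorescent resorufin, read at 0 and 20 minutes. The preceding 5-minute room-temperature reaction used 2 nM LDHA, 0.2 mM sodium pyruvate and 0.06 mM NADH at pH 7.4.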
# The depositor's hits bear a star; i = inactive; ? = inconclusive; / = no result shown; ! = repeats disagree. Compounds with a hit are over-represented: about 2.8% of the library has one in this group of screens.
SMILES,RGS4 inhibitor,PI4K2A inh,pAkt inh,DRD3 agonist,D3 antag,LDHA inh
COc1cc(/C=C2\SC(=O)N(c3cccc(Cl)c3)C2=O)cc([N+](=O)[O-])c1O,?,-1.8,i,-28.9,-61.8*,7.1
COc1ccc(N2CCN(C(=O)CSc3nnc4n3C(C)(C)Cc3ccccc3-4)CC2)cc1,-0.3%,4.4,i,27.5,43.7,-2.8
Cc1cccc(-c2cc(=O)c(C(=O)O)cn2-c2ccc(F)cc2F)c1,15.2%,-5.6,i,0.0,-78.8*,-1.0
CSc1ncccc1C(=O)NC1CCN(Cc2ccccc2)CC1,1.5%,-2.0,i,-11.8,-60.0*,-2.9
COc1cc(C(=O)Oc2c(CN3CCOCC3)cc(Cl)c3cccnc23)cc(OC)c1OC,-8.2%,-21.5,i,-38.2,-111.3*,11.3
CCN(CC)c1ccc(N=Nc2ncn[nH]2)cc1,-1.4%,-0.4,i,-12.4,?,13.5
CCOC(=O)CSc1nnc([C@H](C)NC(=O)OC(C)(C)C)o1,-0.3%,8.6,-115.1%*,12.6,-29.2,-2.3
COc1ccccc1C(=O)Nc1nc2ccccc2s1,-6.4%,-71.5*,i,-0.4,63.0,1.0
CCC(=O)c1sc(Nc2ccc(C)cc2C)nc1N,/,/,/,/,/,5.7
O=C(C1=C[C@@H](c2coc3ccccc3c2=O)C[C@@H](OCc2ccc(CO)cc2)O1)N1CCN(Cc2ccc3c(c2)OCO3)CC1,8.2%,-8.5,i,-14.8,13.5,-10.6
Cn1nc(C(=O)OCC(=O)Nc2cccc(C(F)(F)F)c2)c2ccccc2c1=O,/,/,/,/,/,1.0
CC1=NN(c2nc(N)nc(/C(C#N)=C/c3ccc([N+](=O)[O-])o3)n2)C(C)(C)C1,-28.8%,18.7,i,-7.5,-60.9*,19.7
CN1CCN(Cc2nc3c(c(=O)n(C)c(=O)n3C)n2CCCc2ccccc2)CC1,10.2%,3.0,i,0.6,-52.0*,-1.7
COc1cccc(N2CCN(CC(=O)Nc3ccccc3C(=O)NCc3ccccc3)CC2)c1,-14.7%,-1.5,i,16.2,13.0,2.3
COc1ccc(-c2csc(NCCn3c(C)nc4cc(C(F)(F)F)ccc43)n2)cc1,-31.8%,8.8,i,36.6*,73.4,1.4
Cc1cc(C)c(C2C(C#N)=C(N)Oc3n[nH]c(C)c32)cc1CN1CCOCC1 (stereo not drawn),-13.6%,2.1,i,-63.6,-60.5*,-2.6
COc1cccc(CNC(=O)CN(C(=O)C2=C(C)OCCS2)c2ccc(Cl)cc2)c1OC,/,/,/,/,/,6.9
CC1(C)Cc2c(C#N)c(N3CCN(C(=O)c4ccccc4Cl)CC3)nc(-c3ccco3)c2CS1,?,-52.6*,i,2.0,4.2,-0.9
C/C(=N\NC(=O)c1cc(Br)ccc1O)c1ccccn1,1.3%,-1.4,i,3.7,4.0,-1.5
COc1ccc(-c2noc(CN(C(=O)c3ccc4c(c3)OCO4)C(C)C)n2)cc1,15.7%,-19.5,i,90.9*,9.1,-3.3
Cc1ccc(O)c(C2=Nc3ccccc3N=C(c3ccco3)C2)c1,9.7%,-3.4,?,-1.4,17.7,-0.4
Cc1ccc(-c2cc(C(=O)O)c3cc(Cl)ccc3n2)cc1C,/,/,/,/,/,-4.2
CC(C)n1ncc2cc(NC(=O)c3ccc(S(=O)(=O)N(C)C)cc3)cnc21,/,/,/,/,/,10.9
COc1ccc(C2CC(c3ccc(Cl)cc3)Nc3nc(NC(=O)c4ccco4)nn32)cc1 (stereo not drawn),-2.0%,-5.3,i,2.1,-6.6,1.5
OCCN1CCN(CC/C=C2/c3ccccc3Sc3ccc(Cl)cc32)CC1,-4.0%,-4.3,i,0.0,-12.3,-6.2
SMILES,RGS4 inhibitor,PI4K2A inh,pAkt inh,DRD3 agonist,D3 antag,LDHA inh
O=C(NC1CCCC1)c1cc(-c2cccs2)on1,-12.2%,6.3,i,-12.8,-12.7,-38.7*!
CC(=O)Oc1cc2c(C(C)=O)coc2c2ccccc12,-6.4%,3.7,-144.4%*,-2.1,-12.2,-4.0
CSc1ncc2c(=O)n(CC(=O)Nc3ccccc3F)cnc2n1,/,/,/,/,/,-0.5
O=C(Nc1cccc(Cl)c1)c1cc(N=Nc2ccc([N+](=O)[O-])cc2Cl)ccc1O,4.0%,-10.1,i,1.0,-26.1,-46.3*
COc1cc(OC)c(CN2CCN(c3ccc(F)cc3)CC2)cc1Br,-16.0%,-8.8,i,-12.0,-74.0*,-10.1
Cc1ccccc1NC(=O)CSc1nc(C)c(C)o1,/,/,/,/,/,-3.4
CCn1c(=O)n(CC)c2cc(S(=O)(=O)N3CCCCC3)c(C)cc21,-15.6%,3.1,i,31.4*,20.7,1.8
O=C(Nc1ccccc1O)c1cc2cc(Br)ccc2oc1=O,2.2%,-1.6,i,-1.5,-25.2,-17.9
O=C(O)c1cc2cccc(S(=O)(=O)N3CCOCC3)c2cc1O,9.3%,0.7,i,12.3,-53.8*,10.4
Clc1ccc(SCCN2CCNCC2)cc1,0.8%,-4.1,i,3.7,-0.9,-14.5
Cn1c(=O)c2c(ncn2CC(=O)c2ccc(C(C)(C)C)cc2)n(C)c1=O,/,/,/,/,/,2.8
O=C(NC1CC1)c1cn(-c2ccccc2)nc1-c1ccccc1,/,/,/,/,/,-1.4
Cc1cc(C)cc(Nc2nc3c(S(=O)(=O)c4cccc(Cl)c4)nnn3c3ccsc23)c1,-14.6%,0.0,/,53.8*,/,6.1
COC(=O)[C@@]12C[C@@H](CC(=O)N3CCOCC3)C(=O)N(Cc3ccc4c(c3)OCO4)C1=CCC(C)(C)C2,/,-3.4,i,35.0*,?,-0.2
CCc1nnsc1C(=O)N(C)CCOc1cc(C)cc(C)c1,/,/,/,/,/,7.8
COc1ccc(C(=O)NCCN2CCN(C(=O)c3ccc(OC)c(OC)c3)CC2)cc1OC,-18.7%,0.6,i,11.0,1.7,-2.9
N#C/C(=C/c1ccc(-c2ccccc2C#N)o1)c1nc2ccccc2[nH]1,/,/,/,/,/,4.1
COc1cccc(CNS(=O)(=O)c2ccccc2Br)c1OC,?,0.9,i,32.2*,5.6,-7.6
CC(C)C[C@@H](CSc1ccccc1)N1CCN(CCc2ccccc2)CCC1=O,-6.9%,-1.7,i,-31.4,-56.2*,0.6
Cc1cccc2c1N(CCCOc1ccc(C(C)(C)C)cc1)C(=O)C2=O,?,30.8,i,-8.1,-22.1,0.3
CC(C)(C)c1nc(CN2CCOCC2)cc(CN2CCOCC2)c1O,-4.7%,-5.1,i,-2.6,-70.0*,1.8
CCOP(=O)(c1c(F)c(F)c(F)c(F)c1F)C(O)c1ccccc1 (stereo not drawn),10.1%,3.3,-115.6%*,0.8,35.4,0.4
CCN(Cc1ccccc1)Cc1cc(OC)cc(OC)c1,16.1%,-0.3,i,-50.8,-55.8*,2.1

# Source: PubChem BioAssay
